According to PubChem BioAssay (NCI):
This is part of a sample that, as a whole, favours compounds with a hit. Of some 83,000 tested, about 20% had one in any assay.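 For each line, cells grew in 96-well plates with the test compound present at a single concentration for 48 hours.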 Activity calls are given as the source filed them. The calls were made as follows: active = growth percent below 10; inactive = the rest.

The compounds below were run on RPMI-8226 leukemia (assay: NCI-60 one-dose screen, 48 h (100 = growth as untreated, 0 = no growth, -100 = all killed)). Details: 10 µM unless noted.

| SMILES | growth |
| --- | --- |
| CC1=CC[C@@H]2C(C)(C)C(=O)CC[C@@]2(C)[C@@H]1COc1ccc2ccc(=O)oc2c1 | 45.9% (inactive) |
| COc1ccc(/C=C2\N=C(Nc3ccccc3)N(NC(=O)c3ccccn3)C2=O)cc1 | 88.2% (inactive) |
| COc1ncc(-c2ccc3nccc(C#CCCCCC(=O)NO)c3c2)cc1NS(=O)(=O)c1ccc(F)cc1F | -25.1% (active) |
| COc1ccc2c(c1)C(C)Cc1c(Cl)ncnc1N2C (stereo not drawn) | -2.61% (active) |
| CC[C@@H]1NC(=O)[C@@H]2CCCCN2C(=O)[C@@H]2CCCN2C(=O)[C@@H](NC(=O)[C@H](Cc2cc(F)cc(F)c2)NC(=O)Nc2ccc(C3CC3)cc2F)[C@H](C)OC(=O)[C@@H]2C[C@@H](C)CN2C1=O | 12.8% (inactive) |
| CCN(CC)c1cc(N)c(Cc2c(N)cc(N(CC)CC)cc2Cl)c(Cl)c1 | 3.27% (active) |
| O=C1COCCN1c1ccc(Nc2nc(Cl)nc(N3CCOCC3)n2)cc1 | 98.9% (inactive) |
| Cn1cc(-c2nnc(-c3cn(C)c4ncc(Br)cc34)s2)c2cc(Br)ccc21 | 87.4% (inactive) |
| Nc1ccc2c(c1)Cc1cc(NC(=O)C(F)(F)F)ccc1-2 | 88.3% (inactive) |
| COc1ccc(-c2cc(-c3ccc(Cl)cc3)nc(NCCCCNc3ccnc4cc(Cl)ccc34)n2)cc1 | 23.8% (inactive) |
| C#C[C@]1(O)CC[C@H]2[C@@H]3CC=C4c5nc(Nc6ccc(OC)cc6OC)sc5CC[C@]4(C)[C@H]3CC[C@@]21C | -26.1% (active) |
| CNC(=O)c1cc(Oc2ccc3nc(NC(=O)c4ccc5ncccc5c4)sc3c2)ccn1 | 71.9% (inactive) |
| COc1ncc(-c2ccc3nccc(C#CCCCCC(=O)O)c3c2)cc1NS(=O)(=O)c1ccc(F)cc1F | 47.4% (inactive) |
| CCc1ccc(C2=C/C(=C/c3ccccc3)C(=O)N2CCc2ccc(S(N)(=O)=O)cc2)cc1 | 110% (inactive) |
| Cc1ccc(-c2cn(C/C=C3\C=CN(S(=O)(=O)c4ccccc4)CC3)nn2)cc1 | 102% (inactive) |
| CCN1c2ccccc2C(Cl)(c2ccc(N(C)C)cc2)c2ccccc21 | -28.8% (active) |
| COc1ccc(-c2ccc(NNC(=O)c3ccc(F)cc3)nn2)cc1OC | 70.7% (inactive) |
| c1ccc(-c2nnc(-c3c[nH]c4ncccc34)s2)cc1 | 91.9% (inactive) |
| COc1c(B(O)O)cccc1-c1nc2ccc3[nH]ncc3c2c2c1CCC2 | 60.1% (inactive) |

| SMILES | growth |
| --- | --- |
| O=C1/C(=C\c2cccn2Cc2ccccc2)c2ccccc2N1c1c(Cl)cccc1Cl | 60.2% (inactive) |
| CN(C)c1ccc(-c2ccc(-c3ccc(C(=N)N)cc3)s2)cc1 | -40% (active) |
| CC(C)(C)c1cc(C(=O)Nc2ccc(C(=O)NCCN)cc2)cc(C(C)(C)C)c1 | 15.6% (inactive) |
| CC1=CC[C@@H]2C(C)(C)[C@@H](O)CC[C@@]2(C)[C@@H]1COc1ccc2ccc(=O)oc2c1 | 19.8% (inactive) |
| CCn1cc(-c2cc(-c3ccc(Cl)cc3)nc(N)n2)c(-c2ccc(Br)cc2)n1 | 66.2% (inactive) |
| COc1cc(-c2cc(-c3ccc(Nc4ncnc5cc(Cl)ccc45)cc3)nc(N3CCCCC3)n2)cc(OC)c1OC | 109% (inactive) |
| Cn1cc(-c2nnc(-c3ccccc3)s2)c2cc(Br)cnc21 | 85.8% (inactive) |
| CC(=O)Nc1ccc2nc3ccc(NC(C)=O)cc3[n+](-c3ccccc3)c2c1 | 62.1% (inactive) |
| Cc1cccc(C[C@H](NC(=O)Nc2ccc(Cl)cc2F)C(=O)N[C@@H]2C(=O)N3C[C@H](O)C[C@H]3C(=O)N3CCCC[C@H]3C(=O)N[C@@H](C)C(=O)N3C[C@H](C)C[C@H]3C(=O)O[C@H]2C)c1 | 6.39% (active) |
| COc1ccc(NC(=S)NNc2ccc(-c3ccc(OC)c(OC)c3)nn2)cc1 | 103% (inactive) |
| Cn1cc(-c2nnc(-c3cn(C)c4ncccc34)s2)c2ccccc21 | 43.9% (inactive) |
| Fc1cc2[nH]ncc2c2c3c(c(-c4cn[nH]c4C(F)(F)F)nc12)C1CCC3C1 (stereo not drawn) | 7.73% (active) |
| COc1ccc2nc3cc(Cl)ccc3c(Nc3ccc(O)cc3)c2c1 | 68.6% (inactive) |
| CCOC(=O)n1cc(C2=C(c3ccc(OC)c(OC)c3)COC2=O)c2ccccc21 | 27.9% (inactive) |
| C[n+]1c(-c2ccccc2)c2cc(N)ccc2c2ccccc21 | 17.7% (inactive) |
| Fc1cc2[nH]ncc2c2c3c(c(-c4cn[nH]c4)nc12)CCCC3 | 1.77% (active) |
| CCN(CC)c1ccc2cc(NC(=O)OCCNC(=O)CCNC(=O)[C@H](CC(C)C)NC(=O)C(C)(C)NC(=O)C(C)(C)NC(=O)[C@H](CC(C)C)NC(=O)CCNC(=O)C(C)(C)NC(=O)[C@H](CC(C)C)NC(=O)CCNC(=O)[C@@](C)(CC)NC(=O)[C@H](C)NC(=O)CCNC(=O)C(C)(C)NC(=O)[C@H](C)NC(=O)[C@@H]3CCCN3C(=O)[C@@](C)(CC)NC(=O)[C@H](Cc3ccccc3)NC(=O)C3CCCN3C(=O)C(C)(C)NC(=O)C3CCCN3C(=O)C(C)(C)NC(C)=O)c(=O)oc2c1 (stereo partly drawn) | -60.4% (active) |
| COc1cc(NCc2cn(-c3ccc(C(=O)O)cc3)nc2-c2ccc(C(=O)O)cc2)cc(OC)c1OC | 93.2% (inactive) |
| CC(C)CCSc1nc(N)nc2nc[nH]c12 | 94.6% (inactive) |
